Measurements as given in PubChem BioAssay (NCI).
About 79,000 compounds went through this panel and 15% of them were active in at least one assay; those are over-represented in the sample as a whole. Rule as the data show it: active = growth inhibition above about 70%; inactive = the rest.

Key:
[1] = NCI Yeast Anticancer Drug Screen. Data for the rad52 strain (AID 147);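 also: 0% = growth of vehicle-treated control cultures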; details: S. cerevisiae rad52 mutant growth inhibition, hits give high values
Method in brief: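 Yeast strain carrying a DNA damage repair alteration was exposed to test compounds. Growth inhibition was measured relative to vehicle-treated controls.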

[2] = NCI Yeast Anticancer Drug Screen. Data for the rad50EPP+ strain (AID 151);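 also: 0% = growth of vehicle-treated control cultures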; details: S. cerevisiae rad50 mutant strain, hits give high values
Method in brief: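 Yeast strain carrying rad50 alteration (rad50EPP+) exposed to compounds; growth inhibition measured relative to vehicle-treated controls.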

[3] = NCI Yeast Anticancer Drug Screen. Data for the mgt1 strain (AID 153); details: S. cerevisiae mgt1 mutant growth inhibition, hits give high values
Method in brief: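 Yeast mgt1 strain (DNA repair/cell-cycle alteration panel) exposed to compounds; growth inhibition measured relative to vehicle-treated controls.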

[4] = NCI Yeast Anticancer Drug Screen. Data for the rad50 strain (AID 155);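 also: 0% = growth of vehicle-only cultures of the same strain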; details: S. cerevisiae rad50 strain growth inhibition, hits give high values
Method in brief: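 Readout: growth inhibition relative to vehicle-treated cultures. Compound exposure was carried out in a genetically defined yeast strain deficient in DNA damage repair.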

[5] = NCI Yeast Anticancer Drug Screen. Data for the mec2-1 strain (AID 157); details: S. cerevisiae mec2-1 strain, hits give high values
Method in brief: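 mec2-1 yeast strain, carrying an alteration in DNA damage repair or cell cycle control, was exposed to compounds; growth inhibition was measured relative to vehicle-treated controls.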

[6] = NCI Yeast Anticancer Drug Screen. Data for the rad14 strain (AID 159);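 also: 0% = growth of vehicle-treated control cultures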; details: S. cerevisiae rad14 strain growth inhibition, hits give high values
Method in brief: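 Growth inhibition vs vehicle controls; genetically altered yeast strain (DNA damage repair defect) treated with test compounds.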

[7] = NCI Yeast Anticancer Drug Screen. Data for the sgs1 mgt1 strain (AID 161);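 also: 0% = growth of cultures given vehicle only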; details: S. cerevisiae sgs1 mgt1 strain, hits give high values
Method in brief: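 Percent growth inhibition was derived by comparing compound-exposed mutant yeast with vehicle-exposed cultures. The strain carries alterations in DNA damage repair.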

[8] = NCI Yeast Anticancer Drug Screen. Data for the CLN2oe strain (AID 163);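 also: 0% = growth of vehicle-only control cultures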; details: S. cerevisiae CLN2oe strain, hits give high values
Method in brief: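 Yeast cells carrying a defined cell-cycle control alteration were exposed to test compounds. Growth inhibition was scored against vehicle-treated control cultures.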

[9] = NCI Yeast Anticancer Drug Screen. Data for the bub3 strain (AID 167); details: S. cerevisiae bub3 mutant strain, hits give high values
Method in brief: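 Readout: yeast growth inhibition, expressed relative to vehicle-only wells. The test organism is a mutant strain from a panel with lesions in DNA repair or checkpoint genes.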

[10] = NCI Yeast Anticancer Drug Screen. Data for the wt2 strain (AID 169);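 also: 0% = growth of vehicle-treated yeast cultures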; details: S. cerevisiae wt2 strain growth inhibition, hits give high values
Method in brief: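 Yeast cells were exposed to test compounds, and growth inhibition was measured relative to vehicle-treated controls.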

[11] = NCI Yeast Anticancer Drug Screen. Data for the mlh1 strain (AID 171);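 also: 0% = growth of vehicle-treated control cultures of the same strain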; details: S. cerevisiae mlh1 strain growth inhibition, hits give high values
Method in brief: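 Yeast carrying a defined genetic alteration in DNA damage repair or cell cycle control were exposed to test compounds. Growth inhibition was measured relative to vehicle-treated controls.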

[12] = NCI Yeast Anticancer Drug Screen. Data for the sgs1 strain (AID 173);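 also: 0% = growth of vehicle-only control cultures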; details: S. cerevisiae sgs1 mutant, hits give high values
Method in brief: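 Yeast mutant strains carrying defined defects in DNA damage repair or cell cycle control were exposed to test compounds. Growth inhibition was scored against vehicle-treated controls.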

[13] = NCI Yeast Anticancer Drug Screen. Data for the mlh1 rad18 strain (AID 175); details: S. cerevisiae mlh1 rad18 strain growth inhibition, hits give high values
Method in brief: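 Growth inhibition of the yeast strain was measured after compound exposure and expressed relative to vehicle-treated controls. The strain carries defined defects in DNA damage repair.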

[14] = NCI Yeast Anticancer Drug Screen. Data for the rad18 strain (AID 177); details: S. cerevisiae rad18 mutant growth inhibition, hits give high values
Method in brief: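 Yeast carrying a defined DNA damage repair alteration were exposed to compounds. Growth inhibition was expressed relative to vehicle-treated controls.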

[15] = at 5.0 µM (retest, dose inferred, filed as 0.5)
[16] = at 50.0 µM (retest, dose inferred, filed as 5.0)

Measured: growth inhibition

COC(=O)Oc1cc(Cl)c(Cl)cc1Cl
inactive: [1]; at 1.2 µM 0% | [1]; at 3.7 µM 0% | [1]; at 11.0 µM -1% | [1]; at 33.0 µM 4% | [1]; at 100.0 µM 9% | [2]; at 1.2 µM -1% | [2]; at 3.7 µM 0% | [2]; at 11.0 µM 7% | [2]; at 33.0 µM 2% | [2]; at 100.0 µM 1% | [3]; at 1.2 µM -1% | [3]; at 3.7 µM 0% | [3]; at 11.0 µM 1% | [3]; at 33.0 µM -3% | [3]; at 100.0 µM 1% | [4]; at 1.2 µM 0% | [4]; at 3.7 µM 0% | [4]; [15] 4% | [4]; at 11.0 µM -1% | [4]; at 33.0 µM 2% | [4]; [16] -5% | [4]; at 50.0 µM 30.8% | [4]; at 100.0 µM 10% | [5]; at 1.2 µM 0% | [5]; at 3.7 µM 4% | [5]; [15] -4% | [5]; at 11.0 µM 3% | [5]; at 33.0 µM 5% | [5]; [16] 23% | [5]; at 50.0 µM 21.4% | [5]; at 100.0 µM 8% | [6]; at 1.2 µM 0% | [6]; at 3.7 µM 0% | [6]; at 11.0 µM 2% | [6]; at 33.0 µM 5% | [6]; at 100.0 µM 9% | [7]; [15] 3% | [7]; [16] 1% | [7]; at 50.0 µM 30.1% | [8]; at 1.2 µM -4% | [8]; at 3.7 µM -3% | [8]; at 11.0 µM -7% | [8]; at 33.0 µM -6% | [8]; at 100.0 µM -4% | [9]; at 1.2 µM 1% | [9]; at 3.7 µM 3% | [9]; [15] 12% | [9]; at 11.0 µM 1% | [9]; at 33.0 µM 3% | [9]; [16] 4% | [9]; at 50.0 µM 36% | [9]; at 100.0 µM 3% | [10]; at 1.2 µM 0% | [10]; at 3.7 µM -2% | [10]; at 11.0 µM -2% | [10]; at 33.0 µM -2% | [10]; at 100.0 µM -1% | [11]; at 1.2 µM 1% | [11]; at 3.7 µM -2% | [11]; at 11.0 µM -7% | [11]; at 33.0 µM 3% | [11]; at 100.0 µM 13% | [12]; at 1.2 µM 0% | [12]; at 3.7 µM 0% | [12]; at 11.0 µM 1% | [12]; at 33.0 µM 3% | [12]; at 100.0 µM 10% | [13]; [15] 7% | [13]; [16] 19% | [13]; at 50.0 µM 11.8% | [14]; at 1.2 µM 0% | [14]; at 3.7 µM 5% | [14]; at 11.0 µM 6% | [14]; at 33.0 µM 9% | [14]; at 100.0 µM 20%
